Data: PubChem BioAssay (NCATS)
Values without a mark were called inactive. Records with an inconclusive call do not appear. Entries that show only a call come without a potency. The source made the active and inactive calls. Unless noted, the call rests on the fitted dose curve; in most records, active means well fitted curve in the direction sought with a large enough effect; inconclusive means small, poorly fitted or top-dose-only effect, or another doubt; inactive means no such curve, though single readings can be large; an effect the other way counts as inactive or inconclusive.

How the values were obtained:
[1] = biological target: T1, Tyrosine-protein phosphatase non-receptor type substrate 1 (Homo sapiens) + Leukocyte surface antigen CD47 (Homo sapiens) (UniProt P78324+Q08722); test: CD47-SIRPalpha protein protein interaction - LANCE assay qHTS validation (AID 1347057; active means well fitted curve in the direction sought with a large enough effect in the signal ratio, with a control signal flat, not every such curve was filed as active; the % refers to the signal ratio; further: series mostly up to about 38 µM)
Procedure, shortened: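 First, His-tagged CD47 and Eu-labelled anti-His antibody met the compound for 30 min; next, site-specifically biotinylated SIRPalpha was added for 30 min; finally streptavidin-APC was added before reading the TR-FRET ratio.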

[2] = biological target: T1, Tyrosine-protein phosphatase non-receptor type substrate 1 (Homo sapiens) + Leukocyte surface antigen CD47 (Homo sapiens); test: CD47-SIRPalpha protein protein interaction - HTRF assay qHTS validation (AID 1347058; active means well fitted curve in the direction sought with a large enough effect in the signal ratio, not every such curve was filed as active; the % refers to the signal ratio; further: series mostly up to about 38 µM)
Procedure, shortened: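 TR-FRET read (Ch1/Ch2 ratio) of soluble extracellular CD47 and Avi-biotinylated SIRPalpha domains in PBS pH 7.4 with 0.05% IGEPAL; 7-point compound titration. Sequential 30 min room-temperature steps; non-biotinylated SIRPalpha as control inhibitor.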

[3] = biological target: T1, Tyrosine-protein phosphatase non-receptor type substrate 1 (Homo sapiens) + Leukocyte surface antigen CD47 (Homo sapiens); test: CD47-SIRPalpha protein protein interaction - Alpha assay qHTS validation (AID 1347059);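 further: bead proximity luminescence from CD47 binding SIRPalpha after compound preincubation with SIRPalpha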
Procedure, shortened: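 Soluble extracellular domains: Avi-tag biotinylated SIRPalpha (25 nM) preincubated 30 min RT with compound, then 6His-CD47 (12.5 nM) 30 min; Ni-NTA acceptor and streptavidin donor beads (10 ug/mL) 30 min, AlphaScreen read. PBS pH 7.4, 0.05% IGEPAL.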

[4] = biological target: Parathyroid hormone/parathyroid hormone-related peptide receptor (Homo sapiens) (UniProt Q03431); test: qHTS for PTHR1 Agonists: Optimization Screen against the NCGC LOPAC library (AID 1347079);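 further: GloSensor cAMP luminescence in HEK-293 GP2 cells expressing human PTHR1 with IBMX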
Procedure, shortened: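 Agonist readout: GloSensor cAMP luminescence, read after 15 min at room temperature. HEK-293-derived GP2 line carries PTHR1; compounds tested as a titration for 1 hr at 37C in presence of IBMX. M-PTH (1-15) served as control.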

[5] = qHTS for Inhibitors of the Functional Ribonucleoprotein Complex (vRNP) of Lassa (LASV) Arenavirus: LASV Primary Screen - GLuc reporter signal (AID 1347082; calls by dose curve; tested in HEK293 reporter line; further: series mostly up to about 57 µM; nearly all actives have a fitted effect of over 60% in size)
[6] = qHTS for Inhibitors of the Functional Ribonucleoprotein Complex (vRNP) of Lassa (LASV) Arenavirus: Viability assay - alamar blue signal for LASV Primary Screen (AID 1347083; calls by dose curve; tested in HEK293 reporter line; further: series mostly up to about 57 µM; nearly all actives have a fitted effect of over 80% in size)
[7] = qHTS for Inhibitors of the Functional Ribonucleoprotein Complex (vRNP) of Lymphocytic Choriomeningitis Arenaviruses (LCMV): Viability assay - alamar blue signal for LCMV Primary Screen (AID 1347085; calls by dose curve; tested in HEK293 reporter line; further: series mostly up to about 57 µM; nearly all actives have a fitted effect of over 80% in size)
[8] = biological target: Nucleoprotein (Lymphocytic choriomeningitis virus (strain Armstrong)) (UniProt P09992); test: qHTS for Inhibitors of the Functional Ribonucleoprotein Complex (vRNP) of Lymphocytic Choriomeningitis Arenaviruses (LCMV): LCMV Primary Screen - GLuc reporter signal (AID 1347086; calls by dose curve; further: series mostly up to about 57 µM; nearly all actives have a fitted effect of over 70% in size)
[9] = qHTS of pediatric cancer cell lines to identify multiple opportunities for drug repurposing: Primary screen for TC32 cells (AID 1347089); further: nearly all actives have a fitted effect of over 60% in size
Procedure, shortened: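 Luminescent ATP read-out (CellTiter-Glo) of metabolically active TC32 cells after 48 h exposure. Concentration-response curves came from 11-point (MIPE, 0.78 nM–46 µM) or 8-point (NPC, 0.59 nM–46 µM) primary titrations; follow-up used 11 points.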

[10] = qHTS of pediatric cancer cell lines to identify multiple opportunities for drug repurposing: Primary screen for DAOY cells (AID 1347090); further: nearly all actives have a fitted effect of over 55% in size; further: potency means the concentration at half of the fitted maximal effect
Procedure, shortened: (§1)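 Eight- or eleven-point concentration series, 48 h treatment at 37 degrees C in growth media; readout CellTiter-Glo luminescence. Potency and efficacy were taken from the concentration-response curves.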

[11] = qHTS of pediatric cancer cell lines to identify multiple opportunities for drug repurposing: Primary screen for SJ-GBM2 cells (AID 1347091); further: potency means the concentration at half of the fitted maximal effect
Procedure, shortened: as §1

[12] = qHTS of pediatric cancer cell lines to identify multiple opportunities for drug repurposing: Primary screen for A673 cells (AID 1347092); further: nearly all actives have a fitted effect of over 45% in size; further: potency means the concentration at half of the fitted maximal effect
Procedure, shortened: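 Cell viability of A673 measured by CellTiter-Glo ATP luminescence after 48 hours compound exposure. Dilution series spanned 0.78 nM to 46 µM (MIPE, 11-point) or 0.59 nM to 46 µM (NPC, 8-point); bortezomib 2.3 uM positive control.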

[13] = qHTS of pediatric cancer cell lines to identify multiple opportunities for drug repurposing: Primary screen for SK-N-MC cells (AID 1347093); further: potency means the concentration at half of the fitted maximal effect
Procedure, shortened: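 Metabolically active cells were quantified by ATP-dependent luminescence (CellTiter-Glo, 15 min at room temperature) following 48 h treatment. Cells had been plated at 500-1,000 per well and settled for 5 h beforehand.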

[14] = qHTS of pediatric cancer cell lines to identify multiple opportunities for drug repurposing: Primary screen for BT-37 cells (AID 1347094); further: series mostly up to about 57 µM
Procedure, shortened: (§2)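 Cells plated at 500-1,000/well in growth medium, compounds added after 5 h. MIPE tested at 11 points (from 0.78 nM), NPC at 8 points (from 0.59 nM). CellTiter-Glo luminescence after 48 h; concentration-response curves from primary screen.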

[15] = qHTS of pediatric cancer cell lines to identify multiple opportunities for drug repurposing: Primary screen for U-2 OS cells (AID 1347096); further: nearly all actives have a fitted effect of over 50% in size
Procedure, shortened: (§3)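 Cells (500-1,000/well) in growth media were settled 5 h at 37 degrees C, then given compounds for 48 h. Viability was read as CellTiter-Glo luminescence. Primary runs used MIPE at 11 points (0.78 nM-46 µM) and NPC at 8 points (0.59 nM-46 µM); follow-ups used 11 points.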

[16] = qHTS of pediatric cancer cell lines to identify multiple opportunities for drug repurposing: Primary screen for SK-N-SH cells (AID 1347098); further: nearly all actives have a fitted effect of over 65% in size; further: potency means the concentration at half of the fitted maximal effect
Procedure, shortened: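 Cells (500-1,000/well) rested 5 h, then received compounds for 48 h; metabolically active cells were measured by CellTiter-Glo luminescence. Final concentrations spanned up to 46 µM (MIPE, 11-point) or 0.59 nM-46 µM (NPC, 8-point) in primary screens, 11-point in follow-ups.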

[17] = qHTS of pediatric cancer cell lines to identify multiple opportunities for drug repurposing: Primary screen for NB1643 cells (AID 1347099); further: nearly all actives have a fitted effect of over 50% in size
Procedure, shortened: as §2

[18] = qHTS of pediatric cancer cell lines to identify multiple opportunities for drug repurposing: Primary screen for LAN-5 cells (AID 1347100); further: potency means the concentration at half of the fitted maximal effect
Procedure, shortened: as §3

[19] = qHTS of pediatric cancer cell lines to identify multiple opportunities for drug repurposing: Primary screen for Saos-2 cells (AID 1347097); further: nearly all actives have a fitted effect of over 40% in size; further: potency means the concentration at half of the fitted maximal effect
Procedure, shortened: as §2

[20] = qHTS of pediatric cancer cell lines to identify multiple opportunities for drug repurposing: Primary screen for NB-EBc1 cells (AID 1347095); further: potency means the concentration at half of the fitted maximal effect
Procedure, shortened: as §2

Parathyroid hormone/parathyroid hormone-related peptide receptor (Homo sapiens), sequence (Q03431 whole entry, looked up): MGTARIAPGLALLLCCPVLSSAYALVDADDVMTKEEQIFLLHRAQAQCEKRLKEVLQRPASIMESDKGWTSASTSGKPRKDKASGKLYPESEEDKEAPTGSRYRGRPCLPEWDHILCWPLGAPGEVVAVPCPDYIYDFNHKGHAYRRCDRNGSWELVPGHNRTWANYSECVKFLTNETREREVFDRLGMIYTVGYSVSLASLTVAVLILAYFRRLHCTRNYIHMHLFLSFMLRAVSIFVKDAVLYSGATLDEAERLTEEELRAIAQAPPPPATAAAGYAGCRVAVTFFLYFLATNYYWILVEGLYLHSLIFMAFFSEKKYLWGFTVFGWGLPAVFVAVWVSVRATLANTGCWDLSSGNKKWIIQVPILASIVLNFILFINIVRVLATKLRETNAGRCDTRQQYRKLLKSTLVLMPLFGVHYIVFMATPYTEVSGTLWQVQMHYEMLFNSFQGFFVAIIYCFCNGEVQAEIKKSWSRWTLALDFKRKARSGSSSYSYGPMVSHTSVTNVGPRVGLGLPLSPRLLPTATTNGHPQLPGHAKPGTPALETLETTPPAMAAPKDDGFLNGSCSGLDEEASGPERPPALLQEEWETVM
T1 sequence (P78324 whole entry, looked up): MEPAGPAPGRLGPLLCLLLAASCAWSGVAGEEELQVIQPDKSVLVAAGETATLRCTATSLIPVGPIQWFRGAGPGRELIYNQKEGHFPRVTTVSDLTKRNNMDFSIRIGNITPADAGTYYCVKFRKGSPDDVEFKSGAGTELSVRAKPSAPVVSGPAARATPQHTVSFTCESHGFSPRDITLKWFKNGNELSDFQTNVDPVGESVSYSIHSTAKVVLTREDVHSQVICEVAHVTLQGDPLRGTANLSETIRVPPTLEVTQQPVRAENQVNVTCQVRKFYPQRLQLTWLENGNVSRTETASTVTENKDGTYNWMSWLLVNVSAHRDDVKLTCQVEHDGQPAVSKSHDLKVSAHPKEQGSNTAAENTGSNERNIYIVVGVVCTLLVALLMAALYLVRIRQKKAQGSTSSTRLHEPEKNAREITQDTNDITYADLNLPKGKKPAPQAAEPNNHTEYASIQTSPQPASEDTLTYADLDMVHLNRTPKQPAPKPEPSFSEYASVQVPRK
T1 sequence (Q08722 whole entry, looked up): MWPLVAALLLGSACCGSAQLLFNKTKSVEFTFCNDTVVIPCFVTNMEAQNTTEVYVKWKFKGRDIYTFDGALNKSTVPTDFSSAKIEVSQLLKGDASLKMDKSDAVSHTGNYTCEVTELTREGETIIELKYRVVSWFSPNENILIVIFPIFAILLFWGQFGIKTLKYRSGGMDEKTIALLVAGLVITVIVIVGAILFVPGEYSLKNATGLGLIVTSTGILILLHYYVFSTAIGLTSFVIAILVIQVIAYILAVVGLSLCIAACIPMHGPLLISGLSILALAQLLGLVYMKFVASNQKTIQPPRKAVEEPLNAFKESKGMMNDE
Nucleoprotein (Lymphocytic choriomeningitis virus (strain Armstrong)), sequence (P09992 whole entry, looked up): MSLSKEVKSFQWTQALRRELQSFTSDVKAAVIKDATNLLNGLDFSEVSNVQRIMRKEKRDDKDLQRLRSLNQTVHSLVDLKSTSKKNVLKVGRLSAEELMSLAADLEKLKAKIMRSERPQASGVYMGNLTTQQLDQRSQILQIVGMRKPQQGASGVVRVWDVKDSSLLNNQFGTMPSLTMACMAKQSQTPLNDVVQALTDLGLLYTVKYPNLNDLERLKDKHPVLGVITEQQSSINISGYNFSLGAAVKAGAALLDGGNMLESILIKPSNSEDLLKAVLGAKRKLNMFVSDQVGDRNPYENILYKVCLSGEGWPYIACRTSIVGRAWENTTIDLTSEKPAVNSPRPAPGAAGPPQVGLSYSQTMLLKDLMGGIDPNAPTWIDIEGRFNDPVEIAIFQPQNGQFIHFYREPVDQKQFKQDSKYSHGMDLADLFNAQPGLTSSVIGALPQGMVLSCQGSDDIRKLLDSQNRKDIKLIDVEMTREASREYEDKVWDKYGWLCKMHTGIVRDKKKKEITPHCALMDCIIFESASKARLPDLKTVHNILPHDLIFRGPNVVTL

SMILES	outcome [1]	outcome [2]	outcome [3]	outcome [4]	Potency [5]	Potency [6]	Potency [7]	Potency [8]	Potency [9]	Potency [10]	Potency [11]	Potency [12]	Potency [13]	Potency [14]	Potency [15]	Potency [16]	Potency [17]	Potency [18]	Potency [19]	Potency [20]
CCCN1CCC[C@@H]2Cc3nc(N)ncc3C[C@H]21	inactive	inactive	inactive	inactive	inactive	inactive	inactive	inactive	inactive	inactive	inactive	inactive	inactive	inactive	inactive	inactive	inactive	inactive		
CCC1(C2=NCCN2)Cc2ccccc2O1 (stereo unspecified)	inactive	inactive	inactive	inactive	inactive	inactive	inactive	inactive	inactive	inactive	inactive	inactive	inactive		inactive		inactive	inactive	inactive	
CC[C@@H](CO)NC(=O)[C@@H]1C=C2c3cccc4[nH]cc(c34)C[C@H]2N(C)C1				inactive	inactive	inactive	inactive	inactive	inactive	inactive	inactive	inactive	inactive		inactive	inactive	inactive	inactive	inactive	inactive
NCC1(CC(=O)O)CCCCC1	inactive	inactive	inactive	inactive	inactive	inactive	inactive	inactive		inactive	inactive	inactive	inactive	inactive	inactive	inactive	inactive	inactive	inactive	inactive
Cc1cccc(C)c1NC1=NCCCS1	inactive	inactive	inactive	inactive	inactive	inactive	inactive	inactive	inactive	inactive	inactive	inactive	inactive		inactive	inactive		inactive	inactive	inactive
N#CC(C#N)=Cc1ccc(O)c(O)c1	inactive		inactive	inactive	inactive	inactive	inactive	inactive		inactive	inactive		13.3 µM (active)		inactive	inactive	inactive		inactive	
Cc1ncc(CNC(=O)N(CCCl)N=O)c(N)n1	inactive	inactive	inactive	inactive	inactive	inactive	inactive	inactive		inactive	inactive				inactive	inactive		inactive	inactive	inactive
CN1C[C@H](CNC(=O)OCc2ccccc2)C[C@@H]2c3cccc4c3c(cn4C)C[C@H]21	inactive			inactive	inactive	inactive	inactive	inactive	inactive	inactive					inactive	27.3 µM (active)	inactive			inactive
O=c1[nH]c2ccccc2n1CCCN1CCC(n2c(=O)[nH]c3cc(Cl)ccc32)CC1	inactive	inactive	inactive	inactive	inactive	inactive	inactive	inactive	inactive	inactive	inactive	inactive	inactive	inactive	inactive	inactive	inactive	inactive	inactive	
COC[C@H]1OC(=O)c2coc3c2[C@@]1(C)C1=C(C3=O)C2CCC(=O)[C@@]2(C)C[C@H]1OC(C)=O (stereo partly specified)	inactive	inactive	inactive	inactive	inactive	inactive		inactive	inactive	18.7 µM (active)	0.264 µM (active)	4.69 µM (active)	1.05 µM (active)					11.8 µM (active)	4.69 µM (active)	0.833 µM (active)
O=C1NCN(c2ccccc2)C12CCN(CC1COc3ccccc3O1)CC2 (stereo unspecified)	inactive	inactive	inactive	inactive	inactive	inactive	inactive	inactive		inactive	inactive	inactive	inactive	inactive	inactive	inactive	inactive	inactive		inactive
